Values joined by “and” are separate entries in the source; they are usually repeats but may differ in a detail not shown here. Equal entries are not always repeated. Records with an inconclusive call do not appear. Entries that show only a call come without a potency. Where a structure was tested more than once in an assay, its records may differ in their call. Active and inactive are the calls of the source. Unless noted, the call rests on the fitted dose curve; in most records, active means well fitted curve in the direction sought with a large enough effect in the repeat runs; inconclusive means weak or mixed curves; inactive means flat fitted curve, though single readings scatter.
Test system: not listed separately
Test: qHTS assay to test for compound auto fluorescence at 535 nm (green) in HepG2 cell free culture (AID 720686)
Settings: Cell-free medium, green autofluorescence 485/535 nm; series mostly up to 91.3 µM

Structure (SMILES)	outcome	fluorescence, % of fluorescein control
FC(F)(F)c1ccccc1	inactive	
Cc1c(C(=O)NCCO)[n+](=O)c2ccccc2n1[O-]	inactive	
CCCCc1ccc2nc(NC(=O)OC)[nH]c2c1		-0.0094% [at 18.6 µM] (inactive)
NC(=O)Cc1cccc(C(=O)c2ccccc2)c1N	inactive	
Nc1cccc(S(=O)(=O)O)c1	inactive	
COC(=O)c1ccc(OC)cc1	inactive	
COc1cc(C)ccc1C(C)C	inactive	
C=Cc1ccccc1	inactive	
Cc1cc(S(=O)(=O)O)c(N)cc1Cl	inactive	
O=C(O)c1cccc(Cl)c1Cl	inactive	

Test system: not listed separately
Test: qHTS assay to test for compound auto fluorescence at 460 nm (blue) in HepG2 cells (AID 720687)
Settings: autofluorescence 405/460 nm, 1 h; series mostly up to 91.3 µM
In short: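 Blue-channel autofluorescence (Ex/Em 405/460 nm, triamterene-equivalent) was measured after 1 hr compound exposure at 37 C, 5% CO2. Cells were HepG2, plated overnight at 37 C in MEM plus 10% FBS.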

Structure (SMILES)	outcome	fluorescence, % of fluorescent control
CCCOCCC	inactive	
CCCCNC(=S)NCCCC	inactive	
OCCN(CCO)CCN(CCO)CCO	inactive	
CC(C)C1=CC2=CC[C@@H]3[C@](C)(CCC[C@@]3(C)C(=O)O)[C@H]2CC1	inactive	
NC/C=C/C(=O)O	inactive	
COc1ccccc1N1CCN(CCCNc2cc(=O)n(C)c(=O)n2C)CC1	inactive	
CCN1CC(CCN2CCOCC2)C(c2ccccc2)(c2ccccc2)C1=O (centres undefined)	inactive	
C[C@@H]1CN(c2c(F)c(N)c3c(=O)c(C(=O)O)cn(C4CC4)c3c2F)C[C@H](C)N1	inactive	
CC(C)CC(=O)OCc1ccccc1	inactive	
CC/C=C\CCOC(=O)CCCCC	inactive	
Cc1ccc(C=O)s1	inactive	
FC(F)(F)C(Cl)(Cl)Cl	inactive	
CC(C)c1ccccc1	inactive	
O=Cc1ccc(F)c(Br)c1	inactive	
CCOC(=O)C(Br)c1ccccc1 (centres undefined)	inactive	
CN1CCN(c2c(F)cc3c(=O)c(C(=O)O)cn4c3c2SCC4)CC1	inactive	
O=c1[nH]cnc2c1ncn2[C@@H]1O[C@H](CO)[C@@H](O)[C@H]1O	inactive	
CC(C)C(=O)OC/C=C/c1ccccc1	inactive	
COc1nc(C)nc(NC(=O)NS(=O)(=O)c2ccccc2OCCCl)n1	inactive	
FC(F)(F)c1ccccc1	inactive	
CCCCc1ccc2nc(NC(=O)OC)[nH]c2c1		-0.0106% [at 18.6 µM] (inactive)
NC(=O)Cc1cccc(C(=O)c2ccccc2)c1N	inactive	
Nc1cccc(S(=O)(=O)O)c1	inactive	
COC(=O)c1ccc(OC)cc1	inactive	
COc1cc(C)ccc1C(C)C	inactive	
C=Cc1ccccc1	inactive	
Cc1cc(S(=O)(=O)O)c(N)cc1Cl	inactive	
O=C(O)c1cccc(Cl)c1Cl	inactive	

Molecular target: Glucocorticoid receptor (Homo sapiens) (UniProt P04150)
Sequence (P04150 whole entry, looked up): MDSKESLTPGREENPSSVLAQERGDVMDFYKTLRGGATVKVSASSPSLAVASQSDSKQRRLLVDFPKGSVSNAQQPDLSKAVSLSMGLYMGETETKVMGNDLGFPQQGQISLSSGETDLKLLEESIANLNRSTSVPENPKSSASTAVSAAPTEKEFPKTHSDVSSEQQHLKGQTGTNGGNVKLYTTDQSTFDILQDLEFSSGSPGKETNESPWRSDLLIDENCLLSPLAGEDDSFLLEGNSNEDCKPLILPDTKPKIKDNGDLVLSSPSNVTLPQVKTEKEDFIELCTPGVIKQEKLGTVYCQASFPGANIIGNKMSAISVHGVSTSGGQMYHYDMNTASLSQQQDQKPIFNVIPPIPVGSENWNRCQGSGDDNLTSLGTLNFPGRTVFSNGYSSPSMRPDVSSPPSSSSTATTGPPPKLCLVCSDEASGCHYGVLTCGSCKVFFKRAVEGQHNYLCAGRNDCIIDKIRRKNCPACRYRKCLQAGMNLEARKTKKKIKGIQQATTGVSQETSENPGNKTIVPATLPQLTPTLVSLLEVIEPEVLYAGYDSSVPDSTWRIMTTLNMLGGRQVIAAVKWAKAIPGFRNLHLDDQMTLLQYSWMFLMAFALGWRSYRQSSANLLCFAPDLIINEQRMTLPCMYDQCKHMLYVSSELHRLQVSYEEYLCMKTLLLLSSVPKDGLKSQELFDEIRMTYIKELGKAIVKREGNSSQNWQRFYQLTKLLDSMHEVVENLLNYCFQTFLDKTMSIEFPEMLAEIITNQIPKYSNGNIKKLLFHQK
Test: qHTS assay to identify small molecule agonists of the glucocorticoid receptor (GR) signaling pathway (AID 720691; active means well fitted activation curve with a large enough effect in the signal ratio in the repeat runs, not every such curve was filed as active; the % refers to the signal ratio)
Settings: GR-bla HeLa, beta-lactamase reporter ratio, 18 h; series mostly up to 62.4 µM
In short: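 A HeLa cervical cancer line expressing GR and a glucocorticoid response element-driven beta-lactamase gene is treated with compounds for 18 h; LiveBLAzer B/G FRET substrate is then applied and fluorescence read.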

Structure (SMILES)	Potency
NCCCN1CCN(CCCN)CC1	inactive
CCCCNC(=S)NCCCC	inactive
OCCN(CCO)CCN(CCO)CCO	inactive
NC/C=C/C(=O)O	inactive
CCN1CC(CCN2CCOCC2)C(c2ccccc2)(c2ccccc2)C1=O (centres undefined)	inactive
CCOC(=O)c1ccccc1O	inactive
CC(C)CC(=O)OCc1ccccc1	inactive
CN(C)Cc1ccccc1	inactive
CCCC1CCC(=O)O1 (centres undefined)	inactive
O=c1[nH]cnc2c1ncn2[C@@H]1O[C@H](CO)[C@@H](O)[C@H]1O	inactive
CC(C)C(=O)OC/C=C/c1ccccc1	inactive
Cc1c(C(=O)NCCO)[n+](=O)c2ccccc2n1[O-]	inactive
Cc1cc(S(=O)(=O)O)c(N)cc1Cl	inactive
O=C(O)c1cccc(Cl)c1Cl	inactive

Molecular target: Glucocorticoid receptor (Homo sapiens) (UniProt P04150)
Test: qHTS assay to identify small molecule antagonists of the glucocorticoid receptor (GR) signaling pathway (AID 720692; active means well fitted inhibition curve with a large enough effect in the signal ratio in the repeat runs, not every such curve was filed as active; the % refers to the signal ratio; further: potency means the concentration at half of the fitted maximal effect)
Settings: GR-bla HeLa, beta-lactamase FRET ratio, dexamethasone-stimulated, 18 h; series mostly up to 58.5 µM
In short: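 GRE-bla HeLa line, dex-stimulated (5 nM final). Compound exposure 18 h, 37 C. Beta-lactamase FRET read after 2 h RT substrate.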

Structure (SMILES)	Potency
NCCCN1CCN(CCCN)CC1	inactive
CCCOCCC	inactive
CCCCNC(=S)NCCCC	inactive
OCCN(CCO)CCN(CCO)CCO	inactive
CC(C)C1=CC2=CC[C@@H]3[C@](C)(CCC[C@@]3(C)C(=O)O)[C@H]2CC1	inactive and 54.9 µM (active)
NC/C=C/C(=O)O	inactive
CCN1CC(CCN2CCOCC2)C(c2ccccc2)(c2ccccc2)C1=O (centres undefined)	inactive
C[C@@H]1CN(c2c(F)c(N)c3c(=O)c(C(=O)O)cn(C4CC4)c3c2F)C[C@H](C)N1	inactive
CCOC(=O)c1ccccc1O	inactive
CC(C)CC(=O)OCc1ccccc1	inactive
CN(C)Cc1ccccc1	inactive
CC(C)c1ccccc1	inactive
CCCC1CCC(=O)O1 (centres undefined)	inactive
CN1CCN(c2c(F)cc3c(=O)c(C(=O)O)cn4c3c2SCC4)CC1	inactive
O=c1[nH]cnc2c1ncn2[C@@H]1O[C@H](CO)[C@@H](O)[C@H]1O	inactive
CC(C)C(=O)OC/C=C/c1ccccc1	inactive
COc1nc(C)nc(NC(=O)NS(=O)(=O)c2ccccc2OCCCl)n1	inactive
Cc1c(C(=O)NCCO)[n+](=O)c2ccccc2n1[O-]	inactive
NC(=O)Cc1cccc(C(=O)c2ccccc2)c1N	inactive
COC(=O)c1ccc(OC)cc1	inactive
Cc1cc(S(=O)(=O)O)c(N)cc1Cl	inactive
O=C(O)c1cccc(Cl)c1Cl	inactive

Source: PubChem BioAssay (Tox21)
